In the library only some 32% were active in any assay of this set; here they are far more common.
CYP2C19 activ: cytochrome P450 2C19 (human) activation | 96,000 tested, under 10 active | activation factor at 5 µM | P33261 | recombinant CYP2C19, luciferin-H EGE luminescence; stronger effect = higher value; 0 = fully inhibited enzyme, 1 = untreated enzyme;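 active = activation factor of at least 2 at 5 µM in the primary screen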
CYP2C19 inhib: human CYP2C19 inhibition; P33261; CYP2C19 Supersomes, luciferin-H EGE luminescence, 30 min; inhibition, % at 5 µM; 96,000 tested, 21% active;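 active = CYP2C19 inhibition above a set limit at 5 µM in the primary screen, cut at about 50% in these data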
CYP2C9 activ: activators of human CYP2C9. recombinant CYP2C9, luciferin-H conversion, luminescence; stronger effect = higher value; factor 1 = untreated enzyme, 0 = blocked. activation factor at 5 µM. 96,000 tested, 1.4% active. P11712;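 active = activation factor of 2 or more for CYP2C9 at a 5 µM dose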
Target sequence (P11712 whole entry, looked up): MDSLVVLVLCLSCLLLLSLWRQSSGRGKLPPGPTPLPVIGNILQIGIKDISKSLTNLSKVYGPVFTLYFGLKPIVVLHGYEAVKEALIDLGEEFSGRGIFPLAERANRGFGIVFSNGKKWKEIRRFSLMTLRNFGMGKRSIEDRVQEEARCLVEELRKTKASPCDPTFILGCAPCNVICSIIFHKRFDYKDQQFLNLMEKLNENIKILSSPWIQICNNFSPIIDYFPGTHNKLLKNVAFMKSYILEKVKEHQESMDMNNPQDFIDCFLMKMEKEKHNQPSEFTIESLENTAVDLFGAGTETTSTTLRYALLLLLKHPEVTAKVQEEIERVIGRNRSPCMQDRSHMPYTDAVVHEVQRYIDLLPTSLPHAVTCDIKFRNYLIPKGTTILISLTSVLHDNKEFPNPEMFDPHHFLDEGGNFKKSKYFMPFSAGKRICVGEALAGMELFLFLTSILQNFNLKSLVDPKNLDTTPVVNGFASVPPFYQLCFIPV
PostGolgi yeast: growth inhibition of a yeast mutant, post-Golgi transport screen; post-Golgi transport phenotypic cell assay; 98,000 tested, 0.9% active; inhibition, % at 10 µM;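 also: yeast cells grown in 1536-well plates; yeast grown about 18 h at 30C before absorbance read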
PostGolgi ctrl: yeast control strain growth, post-Golgi counter-screen | efflux-deficient yeast background strain, growth absorbance A615, 16 h | inhibition, % at 10 µM | 98,000 tested, 5% active | AID 738
CYP2C9 inhib: human CYP2C9 inhibition; 96,000 tested, 20% active; CYP2C9 Supersomes, luciferin-H conversion, luminescence; AID 777; inhibition, % at 5 µM; P11712;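 active = blocking of liver enzyme CYP2C9 beyond about 50% at 5 µM, limit read from the data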
Large screens that a line does not name were inactive. Rule as the data show it, unless noted: active = inhibition above about 30%; inactive = the rest.

CCn1c(SCC(=O)Nc2nc3c(s2)CCCC3)nnc1-c1ccccc1	CYP2C19 inhib 81.2, CYP2C9 inhib 87.8
Cc1ccnc(-n2c(CCN3C(=O)c4ccccc4C3=O)nc3ccccc3c2=O)c1	CYP2C19 inhib 60, CYP2C9 inhib 69
Cc1[nH]nc(-c2ccc(OCc3cnn(-c4ccccc4)c3)cc2O)c1Oc1ccccc1F	PostGolgi ctrl 42
O=C(CSc1nc2ccncc2[nH]1)Nc1ccccc1C(F)(F)F	CYP2C19 inhib 60
CCCOC(=O)Nc1ccc(S(=O)(=O)Nn2cnnc2)cc1	none
CCOc1ccc(NC(=O)CCNS(=O)(=O)c2cccs2)cc1	CYP2C19 inhib 66
O=c1cnnc(NCc2ccccc2)[nH]1	none
COC(=O)c1sc(S(=O)(=O)N2CCC(C(=O)O)CC2)c(C(=O)OC)c1C	none
O=C(CCN1C(=O)CSC1=O)Nc1ccccc1	none
CCn1nc(C)c(NS(=O)(=O)c2ccccc2)c1C	CYP2C19 inhib 85.0
COC(=O)CC/C(C)=N\Nc1ccc([N+](=O)[O-])cc1[N+](=O)[O-]	none
Clc1ccccc1CSc1nc2ccncc2[nH]1	CYP2C19 inhib 99
Cc1cc(=O)oc(C)c1C(=O)NCc1ccco1	none
COc1cccc(-c2nnc(SCC(=O)NCc3ccc4c(c3)OCO4)n2Cc2ccco2)c1	CYP2C9 inhib 71.7
Cn1c(COc2ccccc2)nnc1SCC(=O)Nc1ccc(S(N)(=O)=O)cc1	none
O=C(Nc1ccc(CN2CCOCC2)cc1)c1ccc(-c2cc(Cl)ccc2Cl)o1	CYP2C19 inhib 55, PostGolgi yeast 73, PostGolgi ctrl 65, CYP2C9 inhib 65
COC(=O)c1ccccc1NC(=O)C12CCC(C)(C(=O)O1)C2(C)C (centres undefined)	CYP2C19 inhib 57
O=C(/C=C/c1ccccc1)N1CCN(CC(O)COc2ccccc2)CC1 (centres undefined)	none
COc1ccc(CNCc2cc3c(C(C)(C)C)nn(-c4ccccc4)c3[nH]c2=O)cc1	CYP2C9 inhib 58.9
CCOc1ccccc1NC(=O)CSCC(=O)Nc1ccccc1	CYP2C19 inhib 93, CYP2C9 activ 2.6
CCOC(=O)C1=C(C)N=c2s/c(=C\c3ccncc3)c(=O)n2C1c1ccc2c(c1)OCO2 (centres undefined)	CYP2C19 inhib 84.7, CYP2C9 inhib 84.8
O=C(NCc1cccs1)C1CCN(S(=O)(=O)c2cccs2)CC1	none (no result: CYP2C19 activ, CYP2C19 inhib, CYP2C9 activ, CYP2C9 inhib)
COc1cc(CNCc2ccncc2)cc(Br)c1OCc1ccccc1F	CYP2C19 inhib 85.7, CYP2C9 inhib 91.3
O=C1c2ccccc2-c2onc3ccc(NCCCn4ccnc4)c1c23	CYP2C19 inhib 92, CYP2C9 inhib 97
COc1cc(CNCc2cccs2)ccc1OCC(N)=O	none
COc1cc([N+](=O)[O-])ccc1NC(=O)CCCOc1ccccc1	CYP2C19 inhib 64
O=c1ccn(-c2cccc(C(F)(F)F)c2)nc1-c1ccn(-c2ccccc2)n1	CYP2C9 inhib 80
O=S(=O)(c1cnccc1N1CCN(/N=C/c2ccccc2)CC1)N1CCCCC1	none
c1ccc2c(c1)ncn2CCn1cnc2ccccc21	none (no result: PostGolgi yeast, PostGolgi ctrl)
COc1cccc(CNC(=O)Cc2c(C(=O)O)[nH]c3ccccc23)c1	CYP2C9 inhib 52
COc1ccc(C(=O)Nc2cccc(OC(=O)c3ccc(C)c(C)c3)c2)cc1	CYP2C9 inhib 69.9
COC(=O)c1ccc(CSc2nc3ccc(C)cc3[nH]2)o1	CYP2C19 inhib 93, CYP2C9 inhib 83
C(/CCc1ccccc1)=N\n1cnnc1	none (no result: CYP2C19 activ, CYP2C19 inhib, CYP2C9 activ, CYP2C9 inhib)
O=C(C1COc2ccccc2O1)N1CCOCC1 (centres undefined)	none
C/C(N)=C(/C#N)C(=O)COC(=O)CCS(=O)(=O)c1ccccc1	none
CCOC(=O)c1c(NC(=O)c2nn(CC)cc2Br)c(C#N)nn1-c1ccccc1	CYP2C19 inhib 64
N#Cc1c(-c2ccccc2)ccn(Cc2ccccc2Cl)c1=O	CYP2C19 inhib 54
CSc1cccc(NC(=O)CN(Cc2ccc(Cl)cc2)S(C)(=O)=O)c1	CYP2C19 inhib 92.0, CYP2C9 inhib 91.8
Cn1c(=O)c2nc(NCc3ccccc3)cnc2n(C)c1=O	CYP2C19 inhib 74, PostGolgi yeast 35, CYP2C9 inhib 73
Cc1ccc(CSc2nnc(-c3ccncc3)n2CC2CCCO2)cc1 (centres undefined)	CYP2C19 inhib 60
CCCNC(=O)COC(=O)c1ccc(Cl)c(S(=O)(=O)N2CCCC2)c1	none
COC(=O)c1cnn(C(=O)c2cc(OC)ccc2Br)c1N	CYP2C9 activ 2
O=C(Nc1ccc(Cl)cc1)C1CC=CCC1C(=O)OCC(F)(F)C(F)F (centres undefined)	none
O=C(CN(Cc1ccccc1Cl)C(=O)c1ccc(CN2CCOCC2)o1)NCC1CCCO1 (centres undefined)	none
Brc1ccc(Oc2ncc(CN3CCN(c4ccccc4)CC3)s2)cc1	CYP2C19 inhib 57, CYP2C9 inhib 71
Brc1ccc(CN2CCN(c3ccccn3)CC2)s1	CYP2C19 inhib 99.0, CYP2C9 inhib 89.7
CCOC(=O)c1nn(-c2cccc(Cl)c2)c(C)c1C(C)=O	CYP2C19 inhib 100, CYP2C9 inhib 64
O=C(c1ccc(Br)o1)N1CCN(c2ncccn2)CC1	none
C/C=C/c1ccc(OC)c(OC(C)=O)c1	none (no result: PostGolgi yeast, PostGolgi ctrl)
Cc1ccnc(NC(=O)C23CC4CC(CC(C4)C2)C3)c1	CYP2C19 inhib 94
CC1CCCCN1CC(=O)Nc1sc2c(c1C#N)CCC2 (centres undefined)	CYP2C19 inhib 50.9, CYP2C9 inhib 61.1
CCOC(=O)N1CCN(C(=O)c2oc(=O)c3ccccc3c2-c2ccc(C)cc2)CC1	CYP2C19 inhib 60, CYP2C9 inhib 59
O=C(CC12CC3CC(C1)CC(CC(=O)N1CCCC1)(C3)C2)N1CCCC1	none
Cc1cccc2sc(NC(=O)CNS(=O)(=O)c3ccc(Br)s3)nc12	CYP2C19 inhib 65.4
Cn1c(-c2ccccc2)cnc1SCC(=O)NCc1ccco1	none
O=C1c2ccccc2C(Nc2ccc3nc(-c4cccnc4)[nH]c3c2)N1Cc1ccco1 (centres undefined)	CYP2C9 inhib 93
O=C(O)CCC(=O)NCc1ccc(F)cc1	none
O=C(COC(=O)c1cc(S(=O)(=O)N2CCCCC2)ccc1N1CCOCC1)NC1CCCCC1	none
CCOc1cc(C)c(Cl)cc1S(=O)(=O)NCc1ccco1	CYP2C9 activ 2
O=S(=O)(Nc1ccc(-c2nc3ccccc3o2)cc1)c1ccccc1	CYP2C19 inhib 80, PostGolgi ctrl 39, CYP2C9 inhib 97
COc1ccc(C2C(C(=O)c3ccco3)=C(O)C(=O)N2CCc2ccccc2)cc1OC (centres undefined)	none
CCOC(=O)N1CCN(C(=O)c2ccc3c(=O)n4c(nc3c2)CCCCC4)CC1	none
O=C(Nc1ccc(N2CCCCC2)cc1)c1ccc(F)cc1	none
